# Test results taken from the antibiotic and cytotoxicity screens of Wong et al. (2023).
# Out of some 39,000 compounds screened, about 500 (1.3%) were called active. For the sample, actives were picked, then their nearest neighbours and some compounds at random.
# Tested on: S. aureus RN4220
# Assay: growth inhibition call (relative growth <= 0.2)
# Settings: 50 µM
row,Structure (SMILES),growth inhibition call
1,CCCCCCCCCCCCC[N+](C)(C)Cc1ccccc1,active
2,Cc1nc2c(=O)n(C)c(=O)n(C)c2nc1Cl,active
3,CO[C@@H]1[C@@H](OC(=O)c2ccc(C)[nH]2)[C@@H](O)[C@@H](Oc2ccc3c(c2C)OC(=O)[C@H](NC(=O)c2[nH]cc(CC(=O)Nc4cc5ccc(O[C@@H]6OC(C)(C)[C@H](OC)[C@@H](OC(=O)c7ccc(C)[nH]7)[C@H]6O)c(C)c5oc4=O)c2C)C3)CC1(C)C,inactive
4,C[C@H](O)[C@H](O)[C@@H](O)[C@@H](O)/C=N/NC(=O)c1ccc(C(=O)NO)cc1,inactive
5,Cc1ccc(C(=O)N(CCCN)[C@@H](c2nc3cc(Cl)ccc3c(=O)n2Cc2ccccc2)C(C)C)cc1,active
6,Cc1noc(C)c1NC(=O)N(C)C[C@@H]1OCCCC[C@H](C)Oc2ccc(NC(=O)Nc3ccccc3)cc2C(=O)N([C@@H](C)CO)C[C@@H]1C,inactive
7,CC(=O)c1c(C)nn(CC(=O)O)c1C,inactive
8,C[C@@H]1CN([C@H](C)CO)C(=O)Cc2cc(NC(=O)Nc3ccc4c(c3)OCO4)ccc2O[C@H]1CN(C)C(=O)Nc1ccc(C(F)(F)F)cc1,inactive
9,COCC(=O)N1C[C@H](C)[C@H](OC)CN(C)C(=O)c2ccc(NC(=O)c3cc(C)on3)cc2OC[C@H]1C,inactive
10,C[C@@H]1CN([C@@H](C)CO)C(=O)Cc2cc(NC(=O)C3CC3)ccc2O[C@@H]1CN(C)C(=O)Nc1ccc2c(c1)OCO2,inactive
11,C[C@H]1CN([C@@H](C)CO)C(=O)c2cccc(NC(=O)Nc3cccc4ccccc34)c2O[C@@H]1CN(C)C(=O)Nc1cccc2ccccc12,inactive
12,Cc1ccc(S(=O)(=O)N(C)C[C@@H]2Oc3ccc(NC(=O)NC(C)C)cc3CC(=O)N([C@H](C)CO)C[C@@H]2C)cc1,inactive
13,CO[C@@H]1CN(C)C(=O)c2cc(NS(=O)(=O)c3ccccc3C)ccc2OC[C@@H](C)N(S(C)(=O)=O)C[C@H]1C,inactive
14,CC(C)C1=CC2=CC[C@H]3[C@](C)(CO)CCC[C@]3(C)[C@@H]2CC1,inactive
15,Cc1noc(C)c1NC(=O)Nc1cccc2c1O[C@@H](CN(C)C(=O)Nc1ccc(C(F)(F)F)cc1)[C@@H](C)CN([C@H](C)CO)C2=O,inactive
16,CC1(C)SC2C(NC(=O)Cc3ccccc3)C(=O)N2C1C(=O)[O-].[K+] (stereo unspecified),active
17,Cc1noc(C)c1S(=O)(=O)Nc1ccc2c(c1)C(=O)N([C@@H](C)CO)C[C@H](C)[C@@H](CN(C)C(=O)Nc1ccc3c(c1)OCO3)O2,inactive
18,CCn1cc(C(=O)O)c(=O)c2ccc(C)nc21,inactive
19,C#CCN([C@H](/C=C/C1CC1)[C@@H](O)Cc1ccccc1)[C@@H](Cc1ccc(-n2cc(C(=O)NO)nn2)cc1)C(=O)OC,inactive
20,COc1ccc(NC(=O)N(C)C[C@H]2OCCCC[C@H](C)Oc3ccc(NS(=O)(=O)c4ccc(F)cc4)cc3C(=O)N([C@@H](C)CO)C[C@H]2C)cc1,inactive
21,COc1ccc(S(=O)(=O)N(C)C[C@H]2Oc3ccc(NS(=O)(=O)c4c(C)noc4C)cc3C(=O)N([C@@H](C)CO)C[C@@H]2C)cc1,inactive
22,C[C@@H]1CCCCO[C@H](CN(C)C(=O)Nc2ccc3c(c2)OCO3)[C@@H](C)CN([C@H](C)CO)C(=O)c2cc(NC(=O)Nc3ccccc3)ccc2O1,inactive
23,C[C@H]1CN([C@@H](C)CO)S(=O)(=O)c2ccc(C#CCN(C)C)cc2O[C@H]1CN(C)Cc1cccnc1,inactive

row,Structure (SMILES),growth inhibition call
1,C[C@H](CO)N1C[C@H](C)[C@H](CN(C)C(=O)Nc2ccc(C(F)(F)F)cc2)Oc2c(NC(=O)Nc3ccc4c(c3)OCO4)cccc2C1=O,inactive
2,C[C@H]1CCCCO[C@@H](CN(C)Cc2ccc3c(c2)OCO3)[C@@H](C)CN([C@@H](C)CO)C(=O)c2cc(NC(=O)CCC(F)(F)F)ccc2O1,inactive
3,Oc1ccc(C=Cc2cc(O)cc(O)c2)cc1,inactive
4,CC(C)NC(=O)N(C)C[C@H]1Oc2ccc(NC(=O)CCC(F)(F)F)cc2C(=O)N([C@H](C)CO)C[C@@H]1C,inactive
5,C[C@H](CO)N1C[C@H](C)[C@@H](CN(C)S(=O)(=O)c2cn(C)cn2)OCCCC[C@H](C)Oc2ccc(NC(=O)Nc3ccc(C(F)(F)F)cc3)cc2C1=O,inactive
6,CO[C@@H]1CN(C)C(=O)c2ccc(NC(=O)C3CCCC3)cc2OC[C@@H](C)N(C(=O)Nc2ccc(C(F)(F)F)cc2)C[C@H]1C,inactive
7,C[C@@H]1CN([C@H](C)CO)C(=O)c2cccc(NC(=O)Nc3cccc4ccccc34)c2O[C@@H]1CN(C)CC1CCCCC1,inactive
8,Cc1nnc(SCC2=C(C(=O)O)N3C(=O)[C@@H](NC(=O)Cn4cnnn4)[C@H]3SC2)s1,active
9,C[C@H]1CN([C@@H](C)CO)C(=O)c2cc(C#CC3(O)CCCC3)cnc2O[C@@H]1CN(C)S(C)(=O)=O,inactive
10,C[C@@H]1CCCCO[C@H](CN(C)C(=O)Nc2ccc(C(F)(F)F)cc2)[C@H](C)CN([C@@H](C)CO)C(=O)c2cc(NS(=O)(=O)c3cn(C)cn3)ccc2O1,inactive
11,COc1ccc(NC(=O)N(C)C[C@H]2OCCCC[C@H](C)Oc3ccc(NC(=O)c4ccncc4)cc3C(=O)N([C@@H](C)CO)C[C@@H]2C)cc1,inactive
12,Clc1ccc(C(c2ccc(Cl)cc2)[n+]2ccn(C[C@@H](OCc3ccc(Cl)cc3Cl)c3ccc(Cl)cc3Cl)c2)cc1,inactive
13,C[C@H](CO)N1C[C@H](C)[C@H](CN(C)Cc2ccc(C(=O)Nc3ccccc3N)cc2)Oc2ccc(NC(=O)Nc3ccc(C(F)(F)F)cc3)cc2CC1=O,inactive
14,C[C@H](CO)N1C[C@H](C)[C@@H](CN(C)C(=O)Nc2cccc3ccccc23)Oc2ccc(NC(=O)Nc3cccc4ccccc34)cc2CC1=O,inactive
15,C[C@@H]1CCCCO[C@@H](CN(C)S(=O)(=O)c2cn(C)cn2)[C@@H](C)CN([C@@H](C)CO)C(=O)c2cc(NC(=O)CCCN(C)C)ccc2O1,inactive
16,C[C@@H]1CCCCO[C@@H](CN(C)CC2CCCCC2)[C@@H](C)CN([C@@H](C)CO)C(=O)c2cc(NC(=O)C3CCCCC3)ccc2O1,inactive
17,CC(=O)N[C@@H](CCCNC(=N)N)C(=O)N[C@H]1CSSC[C@@H](C(N)=O)NC(=O)[C@H](Cc2c[nH]c3ccccc23)NC(=O)[C@H](CCCNC(=N)N)NC(=O)[C@@H](Cc2ccccc2)NC(=O)[C@H](Cc2cnc[nH]2)NC(=O)[C@@H](C)NC1=O,inactive
18,CN1C(=O)c2cc(NC(=O)C3CCOCC3)ccc2OC[C@H]2O[C@@H](CC(=O)NCc3ccccc3F)CC[C@H]21,inactive
19,C[C@H]1CCCCO[C@H](CN(C)C(=O)Nc2ccc(F)cc2)[C@@H](C)CN([C@@H](C)CO)C(=O)c2cc(NC(=O)Nc3cccc4ccccc34)ccc2O1,inactive
20,CCCN(C)C[C@@H]1OCCCC[C@@H](C)Oc2ccc(NC(=O)Nc3ccc(C(F)(F)F)cc3)cc2C(=O)N([C@H](C)CO)C[C@H]1C,active
21,O=C(NO)c1ccc(C(=O)N/N=C/[C@H](O)[C@@H](O)[C@H](O)CO)cc1,inactive
22,C[C@@H]1CN([C@H](C)CO)C(=O)Cc2cc(NS(=O)(=O)c3cn(C)cn3)ccc2O[C@H]1CN(C)CC1CCCCC1,inactive
23,COC(=O)[C@@H]1N2C(=O)[C@@H](N3C[C@](C)(OC)O[C@@H](Cc4ccccc4)[C@H]3/C=C/C3CC3)[C@H]2SC1(C)C,inactive
